Results on 38 compounds are retold here after PubChem BioAssay (NCI).

Compounds without any hit were thinned out: in the full panel of roughly 83,000, 20% have a hit.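 For each line, cells grew in 96-well plates with the test compound present at a single concentration for 48 hours.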 A number with no mark means an inactive call. Activity calls are given as the source filed them. The calls were made as follows: active = growth percent below 10; inactive = the rest.

One experiment concerns SF-295 CNS. The experiment is described as follows: NCI-60 one-dose screen, 48 h (100 = growth as untreated, 0 = no growth, -100 = all killed). The settings on record: 10 µM unless noted.
Take `O=C(Nc1cccc(Cl)c1)c1cc(N=Nc2ccc([N+](=O)[O-])cc2Cl)ccc1O`: the growth was 55.1%.
Same read-out and setting: in the case of `COc1ccc(C2c3ccc4ccccc4c3Oc3nc(C)[nH]c(=O)c32)cc1` (stereo unspecified) it was 105%; in that of `COC(=O)c1ccc(C2Nc3ccc(S(=O)(=O)Nc4ccc(C)c(C)c4)cc3C3OCCC23)cc1` (stereo unspecified), 77.4%.

Another experiment relates to SF-539 CNS. Described as above. The settings on record: 10 µM unless noted.
Turning to `COc1ccc(C2=Nc3c(N)ncnc3NC(c3ccc4c(c3)OCO4)C2)cc1` (stereo unspecified), the growth is 90.3%.
For the compound `COc1ccc2occ(C3=C(c4c[nH]c5ccccc45)C(=O)N(O)C3=O)c2c1`, the growth was 102%.
Same read-out and setting: in the case of `NCCCNc1nc2ccccc2c2c(=O)c3cccc(Cl)c3sc12` it was 66.3%.
`O=c1c2cc(F)ccc2sc2c(NCCN3CCCCC3)nc3ccccc3c12`: the growth was 70.1%.
As to `Cc1ccc2c(c1)Sc1c(ccc3ccccc13)N2`, the growth is 47.5%.
Regarding `CCCCCCCCCCCCCCCCCCOc1ccc(CC(=O)OCC[N+]2(C)CCCC2)cc1`, the growth was 99.7%.
Still for that read-out and setting: in the case of `CC(=O)OC[C@H]1OC(Sc2sc(C(=O)c3ccc(Br)cc3)c(N)c2-c2nc3ccccc3s2)[C@H](OC(C)=O)[C@@H](OC(C)=O)[C@@H]1OC(C)=O` (stereo partly specified) it was 15.7%.
Consider `O=C(O)c1ccc2c(c1)CCC2`, for which the growth was 105%.
As for `COc1ccc(-c2[nH]c(=S)n(C(CC3(C)NCC(=O)N3n3c(-c4ccccc4)cc(C)nc3=S)c3ccc(OC)cc3)c(=O)c2Br)cc1` (stereo unspecified), the growth was 58.4%.
Still for that read-out and setting: in the case of `C[C@H](NC(=O)[C@@H]1CSSC[C@@H](NC(=O)c2nc3ccccc3cc2O)C(=O)NCC(=O)N1C)c1ccccc1` it was 5.09% (active); in that of `CCc1ccccc1-n1c(-c2ccc(Cl)cc2)cc(-c2ccc(Cl)cc2)c(C#N)c1=O`, 104%.
In the case of `COCCc1ccc(OCC(O)CNC(C)C)cc1` (stereo unspecified), the growth is 106%.
In the case of `COc1ccc(/C=C/c2c(C(=O)/C=C/c3cccs3)c(C)nc3ccccc23)cc1`, the growth was 95.9%.
Still for that read-out and setting: under `COc1ccc(-c2nc3c(N)c(CO)c(C)nc3o2)cc1` stands 93.9%; under `CC(C)C(=O)Nc1n[nH]c2cc(-c3cccc(NS(=O)(=O)C4CC4)c3)ccc12`, 77.8%.
On to `COc1ccc(-c2nc3ccc4[nH]ncc4c3c3c2CCCC3)cc1B(O)O`, for which the growth was 52.8%.
For the compound `COc1cc(OC)cc(C2CC(=O)Nc3c2c(C)nn3-c2nc3ccccc3[nH]2)c1` (stereo unspecified), the growth was 18.4%.
As for `CCOC(=O)c1c2ncccc2n2c(=O)n(-c3ccccc3C)nnc12`, the growth is 91.8%.
`CCN(CCNc1ccc(C)c2sc3ccccc3c(=O)c12)CC(C)(C)O`: the growth was 78.9%.
Take `CCCCNC(=O)Oc1ccc2c(=O)c3sc4c(=O)c5ccccc5c(=O)c4c3c(=O)c2c1`: the growth is -96.6% (active).
Turning to `O=C(NCCCNc1cc(-c2cn(-c3ccccc3)nc2-c2cccc(O)c2)ccn1)c1ccc(F)cc1`, the growth is 13.9%.
For the compound `CC(C)=C[C@@H]1c2c(c3ccccc3n(C)c2=O)O[C@H]2c3c(c4ccccc4n(C)c3=O)OC(C)(C)[C@@H]12`, the growth was 81.2%.
In the case of `CCN1CCN(c2nc(C)cc(NCc3cc(Nc4ccnc5cc(Cl)ccc45)ccc3F)n2)CC1`, the growth was -81% (active).
Regarding `COc1ccc2c(c1)O/C(=C\c1cccc(OCC(=O)Nc3nc4ccccc4s3)c1)C2=O`, the growth was 97.6%.
Still for that read-out and setting: in the case of `Cc1nn(-c2ccccc2)c(Oc2ccc(Cl)cc2)c1/C=N\N=c1/sc2ccccc2n1C` it was 107%; in that of `COc1cc(C2NC(=O)c3ccccc3N2)ccc1OCCCCCOc1c(OC)cc(C2=NOC(c3cc(OC)c(OC)c(OC)c3)C2)cc1OC` (stereo unspecified), 83.2%.
Regarding `COc1cc(C2CC(=O)Nc3c2c(C)nn3-c2nc3ccccc3[nH]2)c(OC)c(OC)c1OC` (stereo unspecified), the growth is 63.7%.
On to `CC1(C)OC2C(CO[Si](C)(C)C(C)(C)C)OC(n3c(I)c(C#C[Si](C)(C)C)c(=O)[nH]c3=O)C2O1` (stereo unspecified), for which the growth is 105%.
Still for that read-out and setting: in the case of `CC(=O)N1C(=S)NC(=O)C1Cn1c(-c2ccccc2)nc2ccccc21` (stereo unspecified) it was 97.1%; in that of `COCN1CCC2N(COC)CCC3N(COC)CCC1N23` (stereo unspecified), 101%.
The same measure, in the same setting: under `C=CC(=O)Nc1cccc(Oc2nccc(Nc3nnc(C4CC4)s3)n2)c1` stands 89.1%; under `COc1ccc(N=Nc2ccc(O)c(=O)cc2)cc1`, -5.77% (active); under `C=C1C(=O)O[C@H]2[C@H]1CC/C(COC(=O)C(=O)c1cn(C)c3ccc(OC)cc13)=C\CC[C@@]1(C)O[C@@H]21`, -66.9% (active).
Regarding `COc1cccc(-c2nn(-c3ccccc3)cc2-c2ccnc(NCCNC(=O)Nc3ccccc3)c2)c1`, the growth was 83.6%.
As for `COC(=O)[C@]12CC[C@@H](C)[C@H](C)[C@@H]1C1=CC[C@@H]3[C@@]4(C)C(C=O)=C[C@@](C)(COC(C)=O)[C@@H]4[C@H](O)C[C@@]3(C)[C@]1(C)CC2`, the growth was -55.4% (active).
`O=C(Nc1cccc(Cl)c1)c1cc(N=Nc2ccc([N+](=O)[O-])cc2Cl)ccc1O`: the growth is 54.2%.
With `COc1ccc(C2c3ccc4ccccc4c3Oc3nc(C)[nH]c(=O)c32)cc1` (stereo unspecified), the growth was 96.8%.
As for `COC(=O)c1ccc(C2Nc3ccc(S(=O)(=O)Nc4ccc(C)c(C)c4)cc3C3OCCC23)cc1` (stereo unspecified), the growth was 96.2%.
